{"source": "PubChem BioAssay (EPA / NIEHS)", "note": "Calls of active or inactive are those of the source. How the source made its calls: active means hit-call score of the fitted dose curve at least 0.9, where 1 is the maximum; inactive means score below 0.9.", "data": [{"assay": "ATG_PXRE_CIS: Attagene CIS-FACTORIAL HepG2 Assay for human Pregnane X Receptor Element (PXRE) (AID 2282957)", "settings": "HepG2 Attagene CIS-FACTORIAL PXRE reporter, mRNA; actives raise or lower the signal", "method": "ATG_CIS is a cell-based, multiplexed-readout assay that uses HepG2, a human liver cell line, with measurements taken at 24 hours after chemical dosing in a 24-well plate.ATG_PXRE_CIS is one of 52 assay component(s) measured or calculated from the ATG_CIS assay. It is designed to make measurements of mRNA induction, a form of inducible reporter, as detected with fluorescence intensity signals by Reverse transcription polymerase chain reaction (RT-PCR) and Capillary electrophoresis technology.Data from the assay component ATG_PXRE_CIS was analyzed into 1 assay endpoint. This assay endpoint, ATG_PXRE_CIS, was analyzed with bidirectional fitting relative to DMSO as the negative control and baseline of activity. Using a type of inducible reporter, measures of mRNA for gain or loss-of-signal activity can be used to understand the reporter gene at the transcription factor-level as they relate to the gene NR1I2. Furthermore, this assay endpoint can be referred to as a primary readout, because this assay has produced multiple assay endpoints where this one serves a reporter gene function. To generalize the intended target to other relatable targets, this assay endpoint is annotated to the nuclear receptor intended target family, where the subfamily is non-steroidal.\nHuman liver HepG2 cells are transiently transfected with multiple reporter transcription units (MRTUs) in 6-well plates using FuGene 6 reagent (Roche; 3 ml FuGene/1 mg DNA). The MRTU constructs are regulated by a cis-regulating element (promoter). […] A major difference between the CIS and TRANS system is that in CIS activities of endogenous TFs are measured, whereas the TRANS assay evaluates changes in activities of exogenous, chimeric NR-Gal4 proteins. […] At the end of 24 hour incubation, total RNA was isolated using TriZol reagent (Invitrogen). The isolated RNA is then reverse-transcribed using oligo(dT) primer and Mo-MLV reverse transcriptase (Invitrogen) with DNAse I (Ambion) treatment for 30 min. The one-tenth of the produced cDNA was amplified by PCR using Taq DNA polymerase (Invitrogen) and two reporter sequence-specific primers. The PCR products were fluorescently labeled by primer extension with 6-arboxyfluorescein (6-FAM) 5'-labeled reporter sequence-specific primer (2 min at 95 C, 20 s at 68 C and 10 min at 72 C) and these products were digested with 5U of HpaI (New England Biolabs) for 2h at 37 C. The fragments were purified using Qiaquick PCR columns (Qiagen), analyzed on an ABI 3130xL genetic analyzer (Applied Biosystems) with peak positions identified by using a set of X-rhodamine (ROX)-labeled MapMarker1000 molecular weight standards (BioVentures). The raw capillary electrophoresis data was processed using Attagraph software (Attagene).", "values": [{"smiles": "CC(=O)[C@H]1CC[C@H]2[C@@H]3CC=C4C[C@@H](O)CC[C@]4(C)[C@H]3CC[C@]12C", "AC50": "3.37 µM (active)"}, {"smiles": "C[C@H]1C[C@H]2[C@@H]3CCC4=CC(=O)C=C[C@]4(C)[C@@]3(F)[C@@H](O)C[C@]2(C)[C@@]1(O)C(=O)COP(=O)(O)O", "outcome": "inactive"}, {"smiles": "CC(=O)OCCC(C)CC(C)(C)C", "note": "(stereo not given)", "outcome": "inactive"}, {"smiles": "O=C(O)c1cccc([N+](=O)[O-])c1", "outcome": "inactive"}, {"smiles": "COc1c(Cl)c(Cl)c(Cl)c(Cl)c1Cl", "AC50": "26.2 µM (active)"}, {"smiles": "CC1(C)[C@H]2CC[C@]1(C)[C@H](O)C2", "AC50": "68.7 µM (active)"}, {"smiles": "CC(=O)OCc1ccc2c(c1)OCO2", "AC50": "26.9 µM (active)"}, {"smiles": "CCCOCC(C)O", "note": "(stereo not given)", "AC50": "25.5 µM (active)"}, {"smiles": "C=CC(C)(O)CCC=C(C)CCC=C(C)C", "note": "(stereo not given)", "AC50": "9.06 µM (active)"}, {"smiles": "C=CC(=O)OCC(O)COc1ccccc1", "note": "(stereo not given)", "outcome": "inactive"}, {"smiles": "CCC(=O)OCc1ccccc1", "outcome": "inactive"}, {"smiles": "CCCCCCCCCCC(CO)CCCCCCCC", "note": "(stereo not given)", "outcome": "inactive"}, {"smiles": "COc1ccc(O)cc1", "AC50": "57.5 µM (active)"}, {"smiles": "CCc1c(C)cc(N)c(CC)c1N", "AC50": "64.5 µM (active)"}, {"smiles": "CCCCCNCCCCC", "AC50": "59.4 µM (active)"}, {"smiles": "CC(O)C(C)O", "note": "(stereo not given)", "outcome": "inactive"}, {"smiles": "CCCC[n+]1ccccc1", "outcome": "inactive"}, {"smiles": "C[C@]12CC[C@H]3[C@@H](CCC4=CC(=O)CC[C@@]43C)[C@@H]1CC[C@@H]2C(=O)CO", "AC50": "1.7 µM (active)"}, {"smiles": "CCC(=O)OCCC(C)CCC=C(C)C", "note": "(stereo not given)", "AC50": "41.1 µM (active)"}, {"smiles": "CN(C)CCCN", "outcome": "inactive"}, {"smiles": "CN(C)CCOCCN(C)C", "outcome": "inactive"}, {"smiles": "COc1ccc(NC(=O)CC(C)=O)cc1", "outcome": "inactive"}, {"smiles": "CO[Si](C)(OC)c1ccccc1", "AC50": "2.95 µM (active)"}, {"smiles": "O=[N+]([O-])c1cc(C(F)(F)F)ccc1Cl", "AC50": "12.7 µM (active)"}, {"smiles": "O=C=NC1CCC(CC2CCC(N=C=O)CC2)CC1", "note": "(stereo not given)", "outcome": "inactive"}, {"smiles": "CC(=O)OCC=Cc1ccccc1", "AC50": "32.1 µM (active)"}, {"smiles": "CC1CCC(C(C)(C)O)CC1", "note": "(stereo not given)", "outcome": "inactive"}, {"smiles": "O=[N+]([O-])c1ccc(C=Cc2ccc([N+](=O)[O-])cc2S(=O)(=O)O)c(S(=O)(=O)O)c1", "outcome": "inactive"}, {"smiles": "CNCCCC12CCC(c3ccccc31)c1ccccc12", "outcome": "inactive"}, {"smiles": "CC1(CO)CN(c2ccccc2)NC1=O", "note": "(stereo not given)", "outcome": "inactive"}, {"smiles": "CC(C)(Oc1ccc(CCNC(=O)c2ccc(Cl)cc2)cc1)C(=O)O", "AC50": "25.6 µM (active)"}, {"smiles": "CCCCCC=CCC(=O)OC", "AC50": "100 µM (active)"}, {"smiles": "Cc1cccc(C)c1[N+](=O)[O-]", "outcome": "inactive"}, {"smiles": "CCCCCCCCCCCCN", "outcome": "inactive"}, {"smiles": "CC(CCO)CCCC(C)(C)O", "note": "(stereo not given)", "outcome": "inactive"}, {"smiles": "CC[Si](OC(C)=O)(OC(C)=O)OC(C)=O", "AC50": "6.28 µM (active)"}, {"smiles": "Clc1sc(Cl)c(Cl)c1Cl", "outcome": "inactive"}, {"smiles": "NCCOCCO", "outcome": "inactive"}, {"smiles": "CCCCCCC#CC(=O)OC", "AC50": "30.5 µM (active)"}, {"smiles": "C=CC(=O)OCCOCCOCC", "AC50": "27 µM (active)"}]}]}
